High-throughput results as filed in PubChem.
CHT PAM – CHT positive allosteric modulators, primary screen, cell-based, membrane potential dye, choline EC20 | High affinity choline transporter 1 (Homo sapiens), Q9GZV3 | B-score at 10 µM | hit rate 0.49% among 310,000 | CHT-expressing cells; active compounds read high; LV-AA mutant CHT in HEK293 cells | AID 488977, 2010;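 active = initial fluorescence not abnormally high and integrated response B-score, plate-corrected, over 3 SD above library mean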
Target sequence (Q9GZV3 whole entry, looked up): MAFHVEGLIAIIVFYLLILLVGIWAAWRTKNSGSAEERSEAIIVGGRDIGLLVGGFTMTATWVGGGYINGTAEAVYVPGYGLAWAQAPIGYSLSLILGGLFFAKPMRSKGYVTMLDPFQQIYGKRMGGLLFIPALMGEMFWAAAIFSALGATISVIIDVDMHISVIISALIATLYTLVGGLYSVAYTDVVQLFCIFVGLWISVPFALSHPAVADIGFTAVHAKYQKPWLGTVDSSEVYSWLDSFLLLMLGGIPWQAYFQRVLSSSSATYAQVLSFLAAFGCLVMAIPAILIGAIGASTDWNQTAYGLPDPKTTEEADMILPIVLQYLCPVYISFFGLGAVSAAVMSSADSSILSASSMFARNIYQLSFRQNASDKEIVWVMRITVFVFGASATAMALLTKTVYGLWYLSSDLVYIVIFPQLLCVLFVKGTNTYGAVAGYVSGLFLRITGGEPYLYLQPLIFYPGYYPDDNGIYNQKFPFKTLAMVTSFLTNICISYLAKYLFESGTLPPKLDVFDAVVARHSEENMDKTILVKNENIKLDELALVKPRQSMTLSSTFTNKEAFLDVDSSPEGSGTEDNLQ
CHT inh – inhibitors of human choline transporter CHT; High affinity choline transporter 1 (Homo sapiens), Q9GZV3; CHT-expressing cells, membrane potential dye, choline response; active compounds read low; B-score at 10 µM; hit rate 0.86% among 310,000;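 active = B-score over 3 SD under the library average, and starting fluorescence ratio not unusually high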;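 note: choline stimulus applied at its EC90 after an EC20 pre-addition; B-score computed on integrated fluorescence ratio after choline addition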
ANO1 activ – TMEM16A chloride channel activators or potentiators, primary screen, cell-based, HTS. Anoctamin-1 (Mus musculus), Q8BHY3. HEK293 TMEM16A/YFP-H148Q/I152L, iodide quench fluorescence; active compounds read low. B-score at 10 µM. hit rate 0.3% among 340,000;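 active = fluorescence-ratio B-score plate-corrected deviation score at least 3 library SD below zero, with starting fluorescence score within 5 deviations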;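 note: channel opened by trigger with iodide after compound preincubation; score built on the fluorescence ratio of max minus min over baseline; more negative score means more quench and so TMEM16A activation or potentiation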
TMEM16A inh – TMEM16A chloride channel inhibitors, primary screen, cell-based, HTS; Anoctamin-1 (Mus musculus), Q8BHY3; HEK293 TMEM16A/YFP iodide influx fluorescence, ionomycin; normalized B-score (activity score, 25-100; higher = stronger inhibition) at 10 µM; hit rate 1.2% among 310,000;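 active = ratio plate-corrected score three or more library SD toward inhibition, starting fluorescence score within five deviations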;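 note: score derived from kinetic fluorescence span divided by baseline fluorescence per well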
CHT inh conf – CHT inhibitors, confirmation, cell-based, membrane potential dye, duplicate | shares compounds with CHT inh | hit rate 70% among 2,400 | CHT activity remaining % of control (active compounds read low), % at 10 µM | CHT-expressing cells, choline membrane potential dye; LV-to-AA substituted CHT, HEK293 cells;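 active = choline transporter activity left, mean of duplicates at 10 µM, below buffer-only control mean minus 3 SD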;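 note: depolarization triggered by choline at its EC90 following an EC20 pre-addition; 0% = hemicholinium-3 full block and 100% = buffer-only control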
HEK293 CHT ctr – membrane potential effects in parental HEK293, counter-screen for CHT inhibitor project, cell-based, membrane potential dye; shares compounds with CHT inh; choline response; active = decrease or increase beyond buffer ±3SD; membrane potential ratio readout (active if shifted either direction beyond buffer ±3SD; no single direction) at 10 µM; hit rate 4% among 2,400;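 note: parental cells lack the transporter so any hit is non-specific; ratio is peak minus trough fluorescence over baseline after EC90 choline challenge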
Starred values were filed as active, the others as inactive; i = inactive; nt = no result shown. Sampled rows, rich in hits. Any-hit rate of the full collection: about 2.3%.

SMILES	CHT PAM	CHT inh	ANO1 activ	TMEM16A inh	CHT inh conf	HEK293 CHT ctr
Cc1ccc2c(CNCc3ccccc3)cc(=O)oc2c1	i	i	i	i	nt	nt
COc1ccc(CCNC(=O)CSc2ccc(-c3cccs3)nn2)cc1OC	i	i	i	i	nt	nt
Cc1cc(C)n(CCOc2ccc(Cl)cc2Cl)n1	i	i	i	i	nt	nt
O=c1c2ccccc2nc(SCc2ccc([N+](=O)[O-])cc2)n1-c1ccccc1	i	i	i	i	nt	nt
Cc1ccccc1NC(=S)NNC(=O)c1ccncc1	i	-6.13*	i	i	61.3%*	i
Cc1ccc(CS(=O)Cc2ccc(C(=O)NC3CCCC(C)C3C)o2)cc1 (centres undefined)	i	-9.68*	i	i	19.6%*	i
CCOC(=O)c1c(NC(=O)C2CCCCC2)sc2c1CCN(C(C)C)C2	i	i	i	i	nt	nt
COc1ccc(Cl)cc1NC(=O)C1CCCN(c2ncnc3c2nc2n3CCCCC2)C1 (centres undefined)	i	-5.19*	i	i	57.5%*	i
COc1ccccc1CN1CCC(CNS(=O)(=O)c2cc(-c3cc(C)no3)ccc2OC)CC1	i	i	i	i	nt	nt
O=C(O)/C=C1\NC(=O)c2ccccc21	i	i	i	i	nt	nt
CC(C)OC(=O)CN1CCN(C2c3ccccc3-c3ccccc32)CC1	i	-5.61*	i	i	70.4%*	i
CC1CCCCC1NC(=O)c1c(O)nc2ccccn2c1=O (centres undefined)	i	-7.09*	i	i	60.3%*	i
Cc1c(NC(=S)NC(=O)c2ccc(-c3ccc(Cl)cc3)o2)cccc1C(=O)O	i	-8.85*	i	i	55.1%*	i
CCOC(=O)C1CCN(C(=O)c2ccccc2CCc2ccccc2)CC1	i	i	i	i	nt	nt
O=C(NNc1ccc(C(F)(F)F)cc1[N+](=O)[O-])c1ccc(NS(=O)(=O)c2ccc(F)cc2)cc1	i	-10*	i	i	51.9%*	i
Oc1c(/C=N/c2ccccn2)sc2ccccc12	i	-8.2*	i	i	i	i
CCCN1Cc2cccc(C(=O)NCc3ccccc3OC)c2C1=O	i	-5.27*	i	i	70.7%*	i
Cc1cc(NC(=O)CSc2nc(-c3ccccc3Cl)nc3c2c(=O)n(C)c(=O)n3C)no1	i	i	i	i	nt	nt
Cc1cnn2c(C3CC3)ccnc12	i	i	i	i	nt	nt
Cc1cccc(-c2ncc(CN3CCN(CCC(C)C)C(CCO)C3)cn2)c1 (centres undefined)	i	-5.78*	i	i	i	i
COc1ccc(N2C(=O)C(CC(=O)Nc3ccccc3)N(CCc3ccc(OC)c(OC)c3)C2=O)cc1 (centres undefined)	i	-8.74*	i	i	i	i
CN1c2ccsc2C(O)=C(C(=O)Nc2ccccc2)S1(=O)=O	i	i	i	i	nt	nt
O=C(C1CCCN(c2ncnc3c2nc2n3CCCCC2)C1)N1CCN(c2ccccc2F)CC1 (centres undefined)	i	-8.9*	i	i	-10.6%*	i
O=C(Cn1cnc2c(oc3ccccc32)c1=O)N1CCCc2ccccc21	i	i	i	i	nt	nt
COc1ccc(-c2sc(Nc3ccc(F)c(F)c3F)nc2CCC(=O)NN)cc1	i	-5.16*	i	i	i	i
SMILES	CHT PAM	CHT inh	ANO1 activ	TMEM16A inh	CHT inh conf	HEK293 CHT ctr
CCCNC(=O)c1ccccc1NC(=O)c1ccc2c(c1)NC(=O)C(C)S2 (centres undefined)	i	-5.89*	i	i	65.2%*	i
CC1=C(C(=O)NC(C)C)C2(CCC(C)CC2)OC1=O (centres undefined)	i	-6.24*	i	25*	65.7%*	i
Cc1ccc(Sc2ccc(CN3CCCC3)cc2[N+](=O)[O-])cc1	i	i	i	i	nt	nt
O=C(Cc1ccc(Cl)cc1)NNC(=S)NC(=O)c1cccs1	i	-5.23*	i	i	i	i
CCN1CCN(C(=O)CCc2nc3ccccc3n2-c2ccccc2)CC1	i	-6.08*	i	i	40.0%*	i
O=C(c1c(F)cccc1F)N(Cc1ccccn1)C1CCCC1	i	i	i	i	nt	nt
CC1CCCCC1NC(=O)c1ccc(S(=O)(=O)NCC2CCCO2)cc1 (centres undefined)	i	-11.9*	i	i	11.1%*	i
Brc1ccc(-c2noc(COc3ccc4c(c3)CCC4)n2)o1	i	i	i	i	nt	nt
C=Cn1cc[n+](CC(=O)c2ccc(Br)cc2)c1	i	-6.75*	i	i	30.4%*	i
CCCCN(CCCC)CCNC(=O)c1cn(CC)c2ccc(S(=O)(=O)N(C)C3CCCCC3)cc2c1=O	i	-7.07*	i	i	19.7%*	i
O=C(O)c1ccc(/C=C2\COc3ccccc3C2=O)cc1	i	-6.76*	i	i	33.4%*	i
CCOC(=O)[C@@H]1[C@H]2COc3ccc(Br)cc3[C@@H]2N2C(=O)N(c3ccc(Cl)cc3)C(=O)[C@@]12C	nt	nt	i	nt	nt	nt
O=C(COc1cccc2cccnc12)N/N=C1\SCC(=O)N1CCc1ccccc1	i	i	i	i	nt	nt
CCOC(=O)c1sc(=S)n(CC)c1NC(=O)C1CC1	i	-6.15*	i	i	71.0%*	i
Fc1ccccc1NC(=S)NNc1ncc(C(F)(F)F)cc1Cl	i	-8.13*	i	100*	60.2%*	i
COc1ccc(C(=O)Nc2cccc(OC)c2)cc1	i	i	i	i	nt	nt
CCc1ccc(OC(C)C(=O)Nc2ccc(S(=O)(=O)Nc3nccs3)cc2)cc1 (centres undefined)	i	-5.02*	i	i	58.9%*	i
CCC(NC(=O)CCc1nnc(-c2cc(C)on2)o1)C12CC3CC(CC(C3)C1)C2 (centres undefined)	i	-7.89*	i	i	44.4%*	i
Cc1sc2nc(SCCN(C)C)n(-c3ccccc3)c(=O)c2c1-c1ccc(F)cc1	i	-5.92*	i	i	26.2%*	i
